# According to PubChem BioAssay AID1159580 (chemical genetic matrix, 2015):
# “And” between values parts separate entries of the source, which are not always exact repeats. Equal values may be shown once. Hit rate of the full screen: of about 5,500 compounds, about 2,000 (36%) were called active. Inconclusive results (about 18%) are left out. No stated cut-off is given here; in the data, active means normalized growth mostly below about 0.91 (no sharp cut-off); inconclusive means no clear call, values can overlap the other calls; inactive means mostly above about 0.92. The list shows a part of the results.
# Assay: chemical genetic growth profiling, strain panel (AID 1159580);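 further: tested at 20 µM; growth read once vehicle control cultures reached saturation at 30 °C; 1 = growth at the plate median or of vehicle wells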
# Settings: S. cerevisiae deletion strains, growth OD
smiles,measurement,setting,value
O=C(CCCN1CCC(O)(c2ccc(Cl)cc2)CC1)c1ccc(F)cc1,normalized growth,"locus YAL013W, strain DEP1, stronger effect = lower value",0.797 (active)
same,normalized growth,"locus YAL021C, strain ccr4, stronger effect = lower value",0.903 (active)
same,normalized growth,"locus YAL026C, strain drs2, stronger effect = lower value",0.0861 (active)
same,normalized growth,"locus YAL030W, strain snc1, stronger effect = lower value",0.991 (inactive)
same,normalized growth,"locus YAL040C, strain CLN3, stronger effect = lower value",1.02 (inactive)
same,normalized growth,"locus YBL061C, strain skt5, stronger effect = lower value",0.951 (inactive)
same,normalized growth,"locus YBR009C, strain hhf1, stronger effect = lower value",0.889 (active)
same,normalized growth,"locus YBR021W, strain FUR4, stronger effect = lower value",0.535 (active)
same,normalized growth,"locus YBR023C, strain chs3, stronger effect = lower value",0.919 (inactive)
same,normalized growth,"locus YBR171W, strain sec66, stronger effect = lower value",1.03 (inactive)
same,normalized growth,"locus YBR229C, strain ROT2, stronger effect = lower value",0.981 (inactive)
same,normalized growth,"locus YBR231C, strain swc5, stronger effect = lower value",0.815 (active)
same,normalized growth,"locus YBR279W, strain paf1, stronger effect = lower value",0.918 (active)
same,normalized growth,"locus YCL011C, strain gbp2, stronger effect = lower value",0.948 (inactive)
same,normalized growth,"locus YCL016C, strain dcc1, stronger effect = lower value",0.902 (active)
same,normalized growth,"locus YCL029C, strain bik1, stronger effect = lower value",0.945 (inactive)
same,normalized growth,"locus YCL061C, strain MRC1 (second series), stronger effect = lower value",0.979 (inactive)
same,normalized growth,"locus YCL061C, strain MRC1, stronger effect = lower value",1.01 (inactive)
same,normalized growth,"locus YCL069W, strain vba3, stronger effect = lower value",0.985 (inactive)
same,normalized growth,"locus YCR088W, strain abp1, stronger effect = lower value",1.03 (inactive)
same,normalized growth,"locus YDL005C, strain med2, stronger effect = lower value",1.03 (inactive)
same,normalized growth,"locus YDL035C, strain GPR1, stronger effect = lower value",0.803 (active)
same,normalized growth,"locus YDL040C, strain nat1, stronger effect = lower value",1.02 (inactive)
same,normalized growth,"locus YDL074C, strain BRE1, stronger effect = lower value",0.739 (active)
same,normalized growth,"locus YDL101C, strain DUN1, stronger effect = lower value",0.921 (inactive)
same,normalized growth,"locus YDL185W, strain tfp1, stronger effect = lower value",1.01 (inactive)
same,normalized growth,"locus YDL192W, strain arf1, stronger effect = lower value",0.751 (active)
same,normalized growth,"locus YDR001C, strain nth1, stronger effect = lower value",1.04 (inactive)
same,normalized growth,"locus YDR069C, strain doa4, stronger effect = lower value",0.837 (active)
same,normalized growth,"locus YDR101C, strain arx1, stronger effect = lower value",0.904 (active)
same,normalized growth,"locus YDR137W, strain rgp1, stronger effect = lower value",1.04 (inactive)
same,normalized growth,"locus YDR150W, strain NUM1, stronger effect = lower value",0.949 (inactive)
same,normalized growth,"locus YDR159W, strain sac3, stronger effect = lower value",1.02 (inactive)
same,normalized growth,"locus YDR162C, strain NBP2, stronger effect = lower value",0.747 (active)
same,normalized growth,"locus YDR195W, strain ref2",1.46 [resistant] (active)
same,normalized growth,"locus YDR297W, strain sur2, stronger effect = lower value",0.972 (inactive)
same,normalized growth,"locus YDR318W, strain mcm21, stronger effect = lower value",0.838 (active)
same,normalized growth,"locus YDR334W, strain swr1, stronger effect = lower value",1.04 (inactive)
same,normalized growth,"locus YDR335W, strain msn5, stronger effect = lower value",0.984 (inactive)
same,normalized growth,"locus YDR363W, strain ESC2, stronger effect = lower value",0.886 (inactive)
same,normalized growth,"locus YDR388W, stronger effect = lower value",0.413 (active)
same,normalized growth,"locus YDR392W, strain spt3, stronger effect = lower value",0.281 (active)
same,normalized growth,"locus YDR502C, strain sam2, stronger effect = lower value",0.814 (active)
same,normalized growth,"locus YEL003W, strain gim4, stronger effect = lower value",0.909 (active)
same,normalized growth,"locus YEL037C, strain rad23, stronger effect = lower value",0.998 (inactive)
same,normalized growth,"locus YEL061C, strain CIN8 (second series), stronger effect = lower value",1.02 (inactive)
same,normalized growth,"locus YEL061C, strain CIN8, stronger effect = lower value",0.923 (active)
same,normalized growth,"locus YER002W, strain NOP16, stronger effect = lower value",1.01 (inactive)
same,normalized growth,"locus YER015W, strain faa2, stronger effect = lower value",0.987 (inactive)
same,normalized growth,"locus YER016W, strain bim1, stronger effect = lower value",0.943 (inactive)
same,normalized growth,"locus YER110C, stronger effect = lower value",0.977 (inactive)
same,normalized growth,"locus YER111C, strain swi4, stronger effect = lower value",1.02 (inactive)
same,normalized growth,"locus YER155C, strain BEM2 (second series), stronger effect = lower value",0.42 (active)
same,normalized growth,"locus YER155C, strain BEM2, stronger effect = lower value",1.01 (inactive)
same,normalized growth,"locus YER167W, strain BCK2, stronger effect = lower value",0.839 (active)
same,normalized growth,"locus YFR010W, strain ubp6, stronger effect = lower value",0.867 (active)
same,normalized growth,"locus YGL078C, strain dbp3, stronger effect = lower value",0.978 (inactive)
same,normalized growth,"locus YGL086W, strain mad1, stronger effect = lower value",0.837 (active)
same,normalized growth,"locus YGL167C, strain pmr1, stronger effect = lower value",0.963 (inactive)
same,normalized growth,"locus YGL173C, strain kem1, stronger effect = lower value",0.951 (inactive)
same,normalized growth,"locus YGL227W, strain vid30, stronger effect = lower value",1.05 (inactive)
same,normalized growth,"locus YGL240W, strain doc1, stronger effect = lower value",0.979 (inactive)
same,normalized growth,"locus YGL248W, strain PDE1, stronger effect = lower value",0.661 (active)
same,normalized growth,"locus YGL253W, strain hxk2, stronger effect = lower value",0.859 (active)
same,normalized growth,"locus YGR078C, strain PAC10, stronger effect = lower value",0.855 (inactive) and 0.989 (inactive)
same,normalized growth,"locus YGR135W, strain pre9, stronger effect = lower value",0.73 (active)
same,normalized growth,"locus YGR229C, strain SMI1, stronger effect = lower value",0.324 (active)
same,normalized growth,"locus YGR252W, strain gcn5, stronger effect = lower value",0.368 (active)
same,normalized growth,"locus YHR013C, strain ard1, stronger effect = lower value",0.807 (active)
same,normalized growth,"locus YHR027C, strain rpn1, stronger effect = lower value",0.899 (active)
same,normalized growth,"locus YHR030C, strain SLT2, stronger effect = lower value",0.794 (active) and 0.973 (inactive)
same,normalized growth,"locus YHR079C, strain IRE1 (second series), stronger effect = lower value",0.928 (inactive)
same,normalized growth,"locus YHR079C, strain IRE1, stronger effect = lower value",0.979 (inactive)
same,normalized growth,"locus YHR094C, strain hxt1, stronger effect = lower value",1.03 (inactive)
same,normalized growth,"locus YHR129C, strain ARP1, stronger effect = lower value",0.926 (inactive)
same,normalized growth,"locus YHR142W, strain chs7, stronger effect = lower value",0.85 (active)
same,normalized growth,"locus YHR200W, strain rpn10, stronger effect = lower value",0.98 (inactive)
same,normalized growth,"locus YIL066C, strain RNR3, stronger effect = lower value",0.846 (active)
same,normalized growth,"locus YIL073C, strain SPO22, stronger effect = lower value",1.25 (inactive)
same,normalized growth,"locus YIL125W, strain kgd1, stronger effect = lower value",1.02 (inactive)
same,normalized growth,"locus YIR030C, strain dcg1, stronger effect = lower value",0.979 (inactive)
same,normalized growth,"locus YJL092W, strain hpr5, stronger effect = lower value",0.986 (inactive)
same,normalized growth,"locus YJL095W, strain BCK1 (second series), stronger effect = lower value",0.899 (active)
same,normalized growth,"locus YJL095W, strain BCK1, stronger effect = lower value",0.332 (active) and 0.99 (inactive)
same,normalized growth,"locus YJL115W, strain asf1, stronger effect = lower value",1.01 (inactive)
same,normalized growth,"locus YJL129C, strain trk1, stronger effect = lower value",0.717 (active)
same,normalized growth,"locus YJL134W, strain LCB3, stronger effect = lower value",0.988 (inactive)
same,normalized growth,"locus YJL154C, strain vps35, stronger effect = lower value",1.03 (inactive)
same,normalized growth,"locus YJL164C, strain tpk1, stronger effect = lower value",0.907 (active)
same,normalized growth,"locus YJL166W, strain qcr8, stronger effect = lower value",0.912 (inactive)
same,normalized growth,"locus YJL168C, strain set2, stronger effect = lower value",0.995 (inactive)
same,normalized growth,"locus YJL187C, strain SWE1 (second series), stronger effect = lower value",0.792 (active)
same,normalized growth,"locus YJL187C, strain SWE1, stronger effect = lower value",0.989 (inactive)
